Reference: PubChem BioAssay (NCATS)
Records with an inconclusive call do not appear. Where a call stands in place of a potency, no number is given. Values without a mark were called inactive. The source made the active and inactive calls. Calls follow the shape of the dose curve; as a rule, active = well fitted inhibition curve with a large enough effect; inconclusive = small, poorly fitted or top-dose-only effect; inactive = flat fitted curve, though single readings scatter.

Test: P-glycoprotein substrates identified in KB-8-5-11 adenocarcinoma cell line, qHTS therapeutic library screen (AID 1346987); also: nearly all actives have a fitted effect of over 65% in size; as to activity change, negative = cytotoxicity: series mostly up to about 44 µM
Method in brief: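 In this qHTS, P-gp-rich KB-8-5-11 cells received library compounds across a concentration range. Viability was quantified by luminescence after 72 h at 37 degree C.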
Potency is read from the fitted curve at half-maximal effect.

Row | Compound | Potency | activity change, negative = cytotoxicity
1 | CCN1CCN(Cc2ccc(NC(=O)c3ccc(C)c(NC(=O)c4cncc(-c5cccs5)c4)c3)cc2C(F)(F)F)CC1 | 7.31 µM (active) | 
2 | CC1(C(=O)O)CCCC2(C)C3CCC4CC3(CCC12)CC4=O (stereo not given) | inactive | 
3 | O=C(O)c1ccc(OC2OC(CO)C(O)C(O)C2O)cc1 (stereo not given) | inactive | 
4 | C[C@@H]1COCCN1c1cc(C2(S(C)(=O)=O)CC2)nc(-c2cccc3[nH]ccc23)n1 | 1.46 µM (active) | 
5 | CC(Oc1cc(-n2cnc3ccc(CN4CCN(C)CC4)cc32)sc1C(N)=O)c1ccccc1C(F)(F)F (stereo not given) | 2.59 µM (active) | 
6 | C=CC1(C)C=C2CCC3C(C)(C)C(O[C@@H]4O[C@@H](CO)[C@H](O)[C@H]4O)CCC3(C)C2CC1O[C@@H]1O[C@H](C)[C@H](O)[C@H](O)[C@H]1O (stereo not given in full) | inactive | 
7 | C=CC(=O)Nc1cccc(Nc2nc(Nc3ccc(N4CCN(C(C)=O)CC4)cc3OC)ncc2C(F)(F)F)c1 | 20.6 µM (active) | 
8 | CC(=O)CCC1=C(C)C(O[C@@H]2O[C@H](CO)[C@@H](O)[C@H](O)[C@H]2O)C(O)CC1(C)C (stereo not given in full) | inactive | 
9 | CC(C)=CCC[C@](C)(O[C@@H]1O[C@H](CO)[C@@H](O)[C@H](O)[C@H]1O)[C@H]1CC[C@]2(C)[C@@H]1[C@H](O)CC1[C@@]3(C)CC[C@H](O)C(C)(C)C3[C@@H](O[C@@H]3O[C@H](CO)[C@@H](O)[C@H](O)[C@H]3O[C@@H]3OC[C@@H](O)[C@H](O)[C@H]3O)C[C@]12C (stereo not given in full) |  | -2.05% [at 9.29 µM]
10 | CC(O)CCC1C(CO[C@@H]2O[C@H](CO)[C@@H](O)[C@H](O)[C@H]2O)CC(O)CC1(C)C (stereo not given in full) | inactive | 
